Measured values published in PubChem BioAssay (Tox21).
Inconclusive results are not listed. A call without a number means that no potency is given here. Unmarked numbers belong to inactive results. The source made the active and inactive calls. The call rests on the fitted dose curve; in most records, active means well fitted activation curve with a large enough effect in the repeat runs; inconclusive means weak or mixed curves; inactive means flat fitted curve, though single readings scatter. Positions of bridges follow the written chain, without caps; N, C: chain ends. Non-standard residues stand in square brackets, D forms with d. Residues, ends and D or L forms follow the SMILES beside them. hArg = N=C(N)NCCCC[C@H](N)C(=O)O; Mpa = O=C(O)CCS

Assay: A CellTox Green Cytotoxicity Assay to monitor cytotoxicity in HepG2 cells - 32 hour (AID 1224883); further: nearly all actives have a fitted effect of over 50% in size
Details: CellTox Green fluorescence; series mostly up to 76.8 µM
In short: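 Continuous culture of HepG2 cells with a membrane-impermeant DNA dye; rising fluorescence marks dead cells. Compound exposure lasted up to 40 h at 37 C, with reads every 8 h from 0 h.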
For `Cc1c(Cl)cccc1Cl`, the Potency was “inactive”.
With `C[C@]12CCC(=O)C=C1CC[C@H]1[C@@H]3CC[C@](O)(C(=O)CO)[C@@]3(C)C[C@H](O)[C@@]12F` the Potency was “inactive”.
In the case of `CCn1cc(C(=O)O)c(=O)c2cnc(N3CCCC3)nc21`, the cytotoxicity increase is reported as -0.981% [at 6.97 µM].
Work on `CCOC(CN1CCN(CC(C)C(=O)c2ccccc2)CC1)c1ccccc1` (centres undefined) yielded a cytotoxicity increase of -18.4% [at 15.8 µM].
With `CC(N)CCCC(C)(C)O` (centres undefined) the Potency was “inactive”.
With `CCCCOC(=O)[C@H](C)O` the Potency was “inactive”.
In the case of `O=C(CCCl)NCCc1ccccc1`, the Potency is reported as “inactive”.
With `c1ccc2c(CC3=NCCN3)cccc2c1` the Potency was “inactive”.
With `C=CCSSCCC` the Potency was “inactive”.
With `COc1cc2c(cc1OC)CN(C(=O)[C@H](C)N[C@@H](CCc1ccccc1)C(=O)O)[C@H](C(=O)O)C2` the Potency was “inactive”.
For `CC(=O)CCc1ccc(OC(C)=O)cc1`, the Potency was “inactive”.
With `Cc1ccc(C(C)NC(=O)[C@@H](NC(=O)OC(C)C)C(C)C)cc1` (some centres undefined) the Potency was “inactive”.
In the case of `CN(C)CCOC(=O)C(c1ccccc1)C1(O)CCCC1` (centres undefined), the Potency is reported as “inactive”.
For `Cc1cc(C)c(C(=O)O)c(C)c1`, the Potency was “inactive”.
For `O=C(NCN1CCOCC1)c1cnccn1`, the Potency was “inactive”.
In the case of `COC(C)(OC)OC`, the Potency is reported as “inactive”.
In the case of `Cc1c(NC(=O)c2cccnc2)c(=O)n(-c2ccccc2)n1C`, the Potency is reported as “inactive”.
In the case of `CC1OCCC1=O` (centres undefined), the Potency is reported as “inactive”.
In the case of `Cc1ccc(C(=O)O)cc1[N+](=O)[O-]`, the Potency is reported as “inactive”.
With `CC1c2ccccc2CN1NC(=O)c1ccc(Cl)c(S(N)(=O)=O)c1` (centres undefined) the Potency was “inactive”.
For `c1ccc2cnccc2c1`, the Potency was “inactive”.
In the case of `C[Si]1(C)O[Si](C)(C)O[Si](C)(C)O[Si](C)(C)O[Si](C)(C)O1`, the Potency is reported as “inactive”.
For `NC(=O)[C@@H]1CSSCCC(=O)N[C@@H](CCCCN=C(N)N)C(=O)NCC(=O)N[C@@H](CC(=O)O)C(=O)N[C@@H](Cc2c[nH]c3ccccc23)C(=O)N2CCC[C@H]2C(=O)N1` ([Mpa][hArg]GDWPC-NH2; disulfide 1-7), the Potency was “inactive”.
With `C=CC(=O)OCC1CCCO1` (centres undefined) the Potency was “inactive”.
In the case of `CCCCCCCCCOC(=O)c1ccccc1C(=O)OCCCCCCCCC`, the Potency is reported as “inactive”.
With `CC(C)COC(=O)c1ccccc1` the Potency was “inactive”.
In the case of `COC(=O)c1cc(Cl)cc(Cl)c1`, the Potency is reported as “inactive”.
For `CC1(C)Cc2cccc(N)c2O1`, the Potency was “inactive”.
With `CCCCOCC(C)O` (centres undefined) the Potency was “inactive”.
For `c1ccc(-c2nn[nH]n2)cc1`, the Potency was “inactive”.
In the case of `CO/N=C(/C(=O)N[C@@H]1C(=O)N2C(C(=O)[O-])=C(C[n+]3ccn4ncccc43)CS[C@H]12)c1nsc(N)n1`, the Potency is reported as “inactive”.
For `CC(C)(CO)C(O)C(=O)NCCCO` (centres undefined), the Potency was “inactive”.
In the case of `C[C@H]1[C@@H](c2ccccc2)NC(=O)N1C`, the Potency is reported as “inactive”.
With `C=CCCCC` the Potency was “inactive”.
For `CCOCCOCC`, the Potency was “inactive”.
With `CN(C)CCCO[C@@H]1[C@H]2OC(C)(C)O[C@H]2O[C@@H]1C(O)CO` (some centres undefined) the Potency was “inactive”.
In the case of `ONc1ccccc1`, the Potency is reported as “inactive”.

Assay: A CellTox Green Cytotoxicity Assay to monitor cytotoxicity in HEK293 cells - 8 hour (AID 1224884); further: nearly all actives have a fitted effect of over 35% in size
Details: CellTox Green fluorescence; series mostly up to 76.8 µM
In short: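 Each value comes from one timepoint of a single continuous run in which HEK293 cells with CellTox Green were exposed to compound for up to 40 h at 37 C, dye fluorescence rising with cell death.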
For `Cc1c(Cl)cccc1Cl`, the Potency was “inactive”.
With `C[C@]12CCC(=O)C=C1CC[C@H]1[C@@H]3CC[C@](O)(C(=O)CO)[C@@]3(C)C[C@H](O)[C@@]12F` the Potency was “inactive”.
In the case of `CCn1cc(C(=O)O)c(=O)c2cnc(N3CCCC3)nc21`, the cytotoxicity increase is reported as 0.169% [at 6.97 µM].
Molecule `CCOC(CN1CCN(CC(C)C(=O)c2ccccc2)CC1)c1ccccc1` (centres undefined) has a cytotoxicity increase of -4.22% [at 15.8 µM].
In the case of `CC(N)CCCC(C)(C)O` (centres undefined), the Potency is reported as “inactive”.
With `CCCCOC(=O)[C@H](C)O` the Potency was “inactive”.
For `O=C(CCCl)NCCc1ccccc1`, the Potency was “inactive”.
With `c1ccc2c(CC3=NCCN3)cccc2c1` the Potency was “inactive”.
For `C=CCSSCCC`, the Potency was “inactive”.
With `COc1cc2c(cc1OC)CN(C(=O)[C@H](C)N[C@@H](CCc1ccccc1)C(=O)O)[C@H](C(=O)O)C2` the Potency was “inactive”.
In the case of `CC(=O)CCc1ccc(OC(C)=O)cc1`, the Potency is reported as “inactive”.
For `Cc1ccc(C(C)NC(=O)[C@@H](NC(=O)OC(C)C)C(C)C)cc1` (some centres undefined), the Potency was “inactive”.
With `CN(C)CCOC(=O)C(c1ccccc1)C1(O)CCCC1` (centres undefined) the Potency was “inactive”.
In the case of `Cc1cc(C)c(C(=O)O)c(C)c1`, the Potency is reported as “inactive”.
In the case of `O=C(NCN1CCOCC1)c1cnccn1`, the Potency is reported as “inactive”.
In the case of `COC(C)(OC)OC`, the Potency is reported as “inactive”.
In the case of `Cc1c(NC(=O)c2cccnc2)c(=O)n(-c2ccccc2)n1C`, the Potency is reported as “inactive”.
For `CC1OCCC1=O` (centres undefined), the Potency was “inactive”.
In the case of `Cc1ccc(C(=O)O)cc1[N+](=O)[O-]`, the Potency is reported as “inactive”.
In the case of `CC1c2ccccc2CN1NC(=O)c1ccc(Cl)c(S(N)(=O)=O)c1` (centres undefined), the Potency is reported as “inactive”.
For `c1ccc2cnccc2c1`, the Potency was “inactive”.
In the case of `C[Si]1(C)O[Si](C)(C)O[Si](C)(C)O[Si](C)(C)O[Si](C)(C)O1`, the Potency is reported as “inactive”.
With `NC(=O)[C@@H]1CSSCCC(=O)N[C@@H](CCCCN=C(N)N)C(=O)NCC(=O)N[C@@H](CC(=O)O)C(=O)N[C@@H](Cc2c[nH]c3ccccc23)C(=O)N2CCC[C@H]2C(=O)N1` ([Mpa][hArg]GDWPC-NH2; disulfide 1-7) the Potency was “inactive”.
For `C=CC(=O)OCC1CCCO1` (centres undefined), the Potency was “inactive”.
With `CCCCCCCCCOC(=O)c1ccccc1C(=O)OCCCCCCCCC` the Potency was “inactive”.
In the case of `CC(C)COC(=O)c1ccccc1`, the Potency is reported as “inactive”.
With `COC(=O)c1cc(Cl)cc(Cl)c1` the Potency was “inactive”.
In the case of `CC1(C)Cc2cccc(N)c2O1`, the Potency is reported as “inactive”.
In the case of `CCCCOCC(C)O` (centres undefined), the Potency is reported as “inactive”.
For `c1ccc(-c2nn[nH]n2)cc1`, the Potency was “inactive”.
For `CO/N=C(/C(=O)N[C@@H]1C(=O)N2C(C(=O)[O-])=C(C[n+]3ccn4ncccc43)CS[C@H]12)c1nsc(N)n1`, the Potency was “inactive”.
For `CC(C)(CO)C(O)C(=O)NCCCO` (centres undefined), the Potency was “inactive”.
In the case of `C[C@H]1[C@@H](c2ccccc2)NC(=O)N1C`, the Potency is reported as “inactive”.
In the case of `C=CCCCC`, the Potency is reported as “inactive”.
With `CCOCCOCC` the Potency was “inactive”.
For `CN(C)CCCO[C@@H]1[C@H]2OC(C)(C)O[C@H]2O[C@@H]1C(O)CO` (some centres undefined), the Potency was “inactive”.
For `ONc1ccccc1`, the Potency was “inactive”.
